# Screening results: PubChem BioAssay, National Center for Advancing Translational Sciences (NCATS)
# TCR act – T cell receptor activation; primary human leukocytes, anti-CD3, IL-2 HTRF, 48 h; Potency, µM (series often up to 9.22 µM), inactives show at the highest dose activation of IL-2 secretion, usual class: activators; 330,000 tested, under 10 active; AID 504894; further: % of control where 0% means no effect
#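 Using a-CD3 beads without co-stimulation, primary human leukocytes were exposed to compounds for 48 hr. An HTRF IL-2 kit measured the cytokine, with europium-to-d2 energy transfer producing emission at 665nm upon 320nm excitation.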
# IL-2 act – activators of IL-2; activation, % (series mostly up to about 46 µM); 360,000 tested, 0.065% active; IL-2 activation reporter assay, cell-based qHTS; stimulated with anti-CD3/CD4/CD28 beads; in transgenic mouse T cells; in the data active means activation above about 50%; inconclusive means mostly about 30% to 49%; further: 0% is about no effect
#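 First, unstimulated transgenic mouse T cells were exposed to compound for 60 min. Next, anti-CD3/anti-CD4-coated beads with anti-CD28 were added. Finally, after 18 h at 37 degrees C, EGFP and DsRed were imaged.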
# BRCA1 expr act – activators of BRCA1 expression. 380,000 tested, 1.1% active. Potency, µM (highest dose often 46.1 µM), for inactives: top-dose activation, hits mostly activators. AID 624202. MCF7-BRCA1-FFLuc reporter, luminescence, 48 h; response scale: scaled: vehicle 0%, 10 µM genistein 100%; further: potency means the concentration at half of the fitted maximal effect; nearly all actives have a fitted effect of over 80% in size
#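 48 h compound treatment of MCF7-BRCA1-FFLuc cells (phenol-red free MEM, 37 °C), then 15 min with luciferase substrate and luminescence imaging.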
# Mito fusion act – inhibitors of mitochondrial division or activators of mitochondrial fusion | S. cerevisiae fusion-defective mutant growth rescue, CellTiterGlo 48 h | 320,000 tested, 0.23% active | Potency, µM (top dose mostly 46.1 µM), for the others: at the highest dose growth rescue (activation), usual class: activators | AID 485298; further: potency means the concentration at half of the fitted maximal effect; % of control where 0% means no effect; nearly all actives have a fitted effect of over 45% in size
#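 Yeast fusion mutant, YPEG (non-fermentable carbon), compound, 48 h at 37C non-permissive; CellTiterGlo added, 10 min RT, luminescence read. Rescued growth = division inhibition.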
# p53 reactivator – restores transcriptional activity of mutant p53; H1299 p53-A138V BP100-luciferase reporter, luminescence, 24 h; Potency, µM (highest dose often 92.2 µM), inactives show at the top dose activity change, positive = activation, actives largely listed as activators; 320,000 tested, 0.063% active; AID 504706; further: potency means the concentration at half of the fitted maximal effect; % of control where 0% means no effect; nearly all actives have a fitted effect of over 45% in size
#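 p53-null H1299 cells stably carrying temperature-sensitive p53-A138V and a BP100-luciferase reporter were pinned with compounds (4-point, 1:5 series) and held 24 hrs at 37 deg C. Luminescence was read 10 min after detection reagent.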
# * = called active by the depositor; ? = inconclusive; . = not tested or not shown; ! = not confirmed by another sample; [ ] = another dose, or the depositor's remark. A selection: hits, their analogues and other compounds. The true share with any hit is near 1.3%. Unless noted, the call rests on the fitted dose curve; in most records, active means well fitted curve in the direction sought with a large enough effect; inconclusive means small, poorly fitted or top-dose-only effect, or another doubt; inactive means no such curve, though single readings can be large; an effect the other way counts as inactive or inconclusive.
SMILES,TCR act,IL-2 act,BRCA1 expr act,Mito fusion act,p53 reactivator
CCN(CC)c1ccc(NC(=O)/C=C\c2ccccc2Cl)cc1,.,-4,3.2µM*,2%,12%
Cc1cc(C(=O)COC(=O)c2ccc(Cl)c(S(N)(=O)=O)c2)c(C)n1C1CC1,0%,-6,11µM*,10%,?
CCCCN(CC)CCNC(=O)CN1C(=O)COc2ccc(S(=O)(=O)N3CCOCC3)cc21,.,.,6%,.,.
CC(C)CN(CC(C)C)c1ccc(/C=C/c2ccnc3ccccc23)cc1,.,.,-23%,.,.
O=C(c1ccc(-c2cccc(C(F)(F)F)c2)o1)N1CCOCC1,6%,-1,11µM*,6%,?
O=C(c1ccc2c3n(nc2c1)-c1ccc(Cl)cc1CO3)N1CCCCC1,-2%,0,?,14%,?
COc1ccc(NC(=O)c2ncoc2-c2ccco2)cc1Cl,.,.,35%,.,.
N#Cc1cccc(S(=O)(=O)N2CCN(S(=O)(=O)c3ccc4c(c3)OCCO4)CC2)c1,.,.,2%,.,.
CC1CCN(C(=O)COC(=O)c2ccc3c(c2)OCO3)CC1,-3%,1,2.5µM*,-2%,13%
Brc1ccc(-c2csc(N3CCCCC3)n2)cc1,.,.,.,12%,.
Cc1ccc(-c2nc(=Nc3c(C)cc(C)cc3C)sn2-c2ccccc2)cc1,.,.,-69%,.,.
O=C(Nc1nc2ccccc2s1)NC1CCCCC1,-2%,-1,?,14%,10%
CCN(CC)c1ccc(Nc2nc(-c3cccnc3)cs2)cc1,3%,-1,4µM*,-18%,12%
Cc1cc(C(=O)COC(=O)c2ccc(NC(=O)CC#N)cc2)c(C)n1CC(F)(F)F,.,-2,?,.,.
Cc1[nH]c2ccccc2c1C(=O)COC(=O)c1ccccc1SCC(=O)N1CCCC1,.,.,2%,.,.
CCN(Cc1ccccc1)C(=O)CCc1nnc(CCCc2ccccc2)o1,0%,0,11µM*,2%,10%
COc1cc(Br)c(CC(=O)NO)cc1OC,.,.,14%,.,.
CN=C1NN=C(c2cc(C)n(-c3c(C)n(C)n(-c4ccccc4)c3=O)c2C)CS1,2%[46.1 µM],1,-7%,32µM*,0%
CNc1ccc(/C=C/c2ccnc3ccccc23)cc1,.,.,7%,.,.
CN(C(=O)c1cc(-c2ccccc2)on1)C1CCCCC1,4%,0,1.6µM*,4%,?
Cn1cc(Cl)c(C(=O)Nc2nc3ccc(Cl)cc3s2)n1,-1%,0,13µM*,1%,?
NC(=O)c1ccsc1NC(=O)CSc1ccccc1F,0%,-2,11µM*,17%,?
O=C(CC(c1cccs1)N1Cc2ccccc2C1=O)Nc1ccccc1 (stereo not given),.,.,3%,.,.
CN1CCCN(Cc2nc(-c3ccc(Cl)cc3)no2)CC1,2%,-1,13µM*,-3%,3%
COc1ccc(-c2ccc(S(=O)(=O)n3nc(OC(=O)c4cccs4)cc3N)cc2)cc1,5%,-1,0%,1%,-1%
SMILES,TCR act,IL-2 act,BRCA1 expr act,Mito fusion act,p53 reactivator
O=C(Nc1nnc(C2CCCO2)s1)c1ccc(Br)cc1 (stereo not given),.,-1,11µM*,-1%,14%
COC(=O)c1ccc(C(=O)Nc2ccc(C(C)C)cc2N)cc1,2%,2,11µM*,-3%,15%
Cn1c(NC(=O)C[n+]2cc(-c3ccc(F)cc3)n3c2CCC3)cc(=O)n(C)c1=O,0%[46.1 µM],0,3%,-5%,-8%
Cc1c(NC(=O)c2ccc(Br)o2)cccc1C(=O)O,.,0,3.5µM*,1%,11%
CCN(Cc1ccccc1)c1ccc(/C=C/c2nccc3ccccc23)cc1,.,.,-14%,.,.
O=c1oc(CCCO)cc2ccc(/C=C/c3cccc([N+](=O)[O-])c3)cc12,-3%,0,6.3µM*,-4%,11%
CCOc1ccc(NC(=O)c2ccc(NC(=O)COC(=O)Cc3ccc(OC)cc3)cc2)cc1,-3%,2,4.5µM*,0%,5%
CCn1c(=O)c2cc(C(=O)N(CC(C)C)CC(C)C)sc2c2ccccc21,.,.,-19%,.,.
CSc1nc(-c2ccco2)nn1S(=O)(=O)c1ccc(C)cc1,-1%[46.1 µM],-3,0%,14%,-3%
N/C(=N\OC(=O)c1csnn1)c1ccc(C(F)(F)F)cc1,-5%,-3,11µM*,2%,8%
CN(C)c1ccc(/C=C/C=C2/C=Cc3ccccc32)cc1,.,.,104%,.,.
O=[N+]([O-])c1cccnc1NCCNc1ncc(C(F)(F)F)cc1Cl,4%,-1,2.5µM*,-12%,27%
Cc1ccc(C)c(NC(=S)Nc2ncccc2C)c1,0%,-2,7.9µM*,18%,4%
Cc1ccc(NC(=O)c2ccc(NCCN)c([N+](=O)[O-])c2)cc1Cl,0%[46.1 µM],0,3%,-18%,17%
COc1cc(C2OC(=O)c3c2ccc(OC)c3OC)ccc1O (stereo not given),.,.,.,-5%,.
O=C(NCc1ccco1)c1c2c(nc3ccccc13)CCC2,4%,-1,-9%,8%,0%
COc1ccc(CCc2c[nH]c(=O)c3cncnc23)cc1OC,.,.,6%,.,.
Nc1cccc2cccnc12,.,.,0%,.,.
Cc1nc2ccc(NC(=O)c3ccc4ccccc4n3)cc2s1,1%,-1,26%,4µM*,3%
COc1cccc(C(=O)Nc2cccc(SC)c2)c1,0%,-3,13µM*,-4%,?
NC(=O)c1c(NC(=O)c2cnccn2)sc2c1CCCC2,4%,1,7.9µM*,1%,11%
O=C(NCCc1nc2ccccc2n1CCCOc1ccc2ccccc2c1)C1CCCCC1,.,.,-9%,.,.
CC1CCCN(C(=O)CSc2cnc3ccccc3n2)C1 (stereo not given),-6%,2,11µM*,3%,29%
CC(=O)c1cccc(NC(=O)Nc2ccc3c(c2)CCC3)c1,1%,-4,7.1µM*,2%,7%
O=C(NCCO)c1ccc2c3n(nc2c1)-c1ccc(Cl)cc1CO3,3%,0,3.2µM*,-19%,17%
C[C@]12CC[C@@H]3c4ccc(O)cc4CC[C@H]3[C@@H]1CCC2=O,-3%,0,-16%,5.8µM*!,-3%
O=C(Nc1c(Cl)cc([N+](=O)[O-])cc1Cl)c1cc(Cl)cc(Cl)c1O,.,.,-16%,.,.
CCOc1ccc(CN(C(=O)c2oc3ccccc3c2C)C2CCS(=O)(=O)C2)cc1 (stereo not given),.,-2,-64%,1%,1%
O=C(NNc1ccccc1F)c1cccs1,.,.,15%,.,.
Cc1cc(N)c2ccccc2[n+]1CCCCCCCCCC[n+]1c(C)cc(N)c2ccccc21,.,.,.,2.6µM*,.
